# Compound activity deposited in PubChem by National Center for Advancing Translational Sciences (NCATS).
# Compounds with a hit are over-represented: about 2.8% of the library has one in this group of screens.
# Pol iota inh: inhibitors of human DNA polymerase iota. Q9UNA4. Potency, µM (series often up to 115 µM), inactives show top-dose activity, negative = inhibition, most hits filed as inhibitors. AID 588590. Pol iota fluorescent replication assay, 10 min. 390,000 tested, 1% active; note: potency is the fitted concentration of half-maximal effect
#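 Fluorescent replication assay read twice, at 0 min and 10 min after adding 50 nM (final) substrate. Enzyme (10 nM) and compounds were first incubated 15 min at room temperature; enzyme-free buffer wells were negative controls.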
# Pol beta inh: inhibitors of human DNA polymerase beta | Pol beta primer extension/strand displacement, fluorescence kinetic | Potency, µM (doses to about 114 µM), for the others: at the highest dose activity change, negative = inhibition, usual class: inhibitors | AID 485314 | 340,000 tested, 1.3% active | P06746; note: potency is the fitted concentration of half-maximal effect; % is set by controls: 0 for no effect and ±100 for the full control effect
#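 Pol beta (10 nM) and compounds were preincubated 15 min at room temperature, then 50 nM substrate (final) started primer extension/strand displacement. Reads were taken at 0 and 10 min; concentration-response data were fitted to a four-parameter Hill equation.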
# POLK inh: blocks human DNA polymerase kappa activity. Q9UBT6. purified Pol kappa, fluorescent DNA synthesis assay, 10 min. Potency, µM (top dose mostly 107 µM), without a hit: top-dose activity, negative = inhibition, most hits filed as inhibitors. 400,000 tested, 0.53% active. AID 588579; note: potency is the fitted concentration of half-maximal effect; % is set by controls: 0 for no effect and ±100 for the full control effect
#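 Activity was followed as the change in fluorescence between reads at 0 and 10 min after starting the reaction with 50 nM substrate. Beforehand, 10 nM polymerase had been preincubated with compound for 15 min at room temperature.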
# FEN1 inh: human FEN1 inhibition. P39748. Recombinant FEN1 flap cleavage, fluorescence, 15 min. Potency, µM (top dose mostly 114 µM), without a hit: at the highest dose activity change, negative = inhibition, hits mostly inhibitors. 390,000 tested, 0.35% active; note: potency is the fitted concentration of half-maximal effect; % is set by controls: 0 for no effect and ±100 for the full control effect; nearly all actives have a fitted effect of over 65% in size
#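 Read-out was taken twice, immediately and after 15 min, following addition of 50 nM substrate to 10 nM FEN1 that had sat with test compound for 15 min at room temperature. Curves came from a four-parameter Hill model.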
# Pol eta inh: blocks human DNA polymerase eta activity; AID 588591; 390,000 tested, 1.2% active; recombinant Pol eta, fluorescent DNA replication assay; Q9Y253; Potency, µM (top dose mostly 114 µM), without a hit: at the top dose activity change, negative = inhibition, most hits filed as inhibitors; note: potency is the fitted concentration of half-maximal effect; % is set by controls: 0 for no effect and ±100 for the full control effect
#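 Fluorescent replication assay: 50 nM final substrate added after a 15 min room-temperature compound preincubation with 10 nM enzyme. Signal taken at 0 min and again at 10 min.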
# PI5P4Ka inh: blocks human PI5P4K alpha kinase activity | 330,000 tested, 1.2% active | AID 652105 | max response, % | PI5P4Kalpha enzyme, ADP-Glo luminescence, 60 min; stronger effect = lower value | P48426; active = max response of -50% or lower; inconclusive = between -30% and -50%; inactive = -30% or higher; note: value at the top dose of about 77 µM; % is set by controls: 0 for no effect and ±100 for the full control effect
# Target sequence (P48426 whole entry, looked up): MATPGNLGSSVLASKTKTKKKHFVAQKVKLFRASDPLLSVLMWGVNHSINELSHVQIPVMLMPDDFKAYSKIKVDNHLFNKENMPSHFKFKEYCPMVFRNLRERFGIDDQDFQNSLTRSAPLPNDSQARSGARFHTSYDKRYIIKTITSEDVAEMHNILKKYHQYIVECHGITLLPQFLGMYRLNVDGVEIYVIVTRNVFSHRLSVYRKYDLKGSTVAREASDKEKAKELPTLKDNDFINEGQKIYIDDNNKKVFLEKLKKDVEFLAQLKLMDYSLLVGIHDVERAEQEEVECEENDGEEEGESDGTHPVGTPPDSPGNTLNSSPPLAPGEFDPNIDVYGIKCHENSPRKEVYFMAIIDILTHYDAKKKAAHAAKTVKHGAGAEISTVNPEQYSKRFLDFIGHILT
#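 qHTS, 1536-well: enzyme/substrate mix, compound by pin tool, 5 microM ATP final; RT 60 min; ADP-Glo reagents 1 (45 min) then 2 (30 min); luminescence.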
# The depositor's hits bear a star; u = inconclusive; x = no result shown; [ ] = another dose, or the depositor's remark. Unless noted, calls come from the whole dose curve; as a rule, active = well fitted curve in the direction sought with a large enough effect; inconclusive = small, poorly fitted or top-dose-only effect, or another doubt; inactive = no such curve, though single readings can be large; an effect the other way counts as inactive or inconclusive.
SMILES,Pol iota inh,Pol beta inh,POLK inh,FEN1 inh,Pol eta inh,PI5P4Ka inh
COc1cccc(OC)c1C(=O)Nc1ccncc1,u,x,-1.9%,-9.0%,-4.2%,1.6
Nc1cc([N+](=O)[O-])ccc1Nc1ccc(O)cc1,-26.5%,21.9%,-12.1%,6.2%,-10.5%,-57.4*
Cc1nc(NC(=O)c2ccc(Br)o2)ccc1Br,7.7%,-0.1%,2.9%,-16.5%,5.2%,-2.8
O=c1c2ccccc2sn1-c1ccc(Cl)cc1,x,x,x,x,0.3%,-99.5*
CCOC(=O)C1(Cc2ccc(OC)cc2)CCN(C(=O)C2=CCCC2)CC1,15.3%,14.3%,6.2%,9.8%,-16.8%,-94.5*
O=C(Nc1ccc(N2CCOCC2)cc1)c1ccc2nc(-c3ccco3)c(-c3ccco3)nc2c1,-5.3%,0.1%,-25.2%,10.7%,-14.3%,x
CN(C)c1nc(NNC(=O)c2ccccc2)nc(N(C)C)n1,u,x,u,-16.8%,-12.2%,20.1
Cn1cc(/C=C/c2cc[n+](C)cc2)c2cc(Cl)ccc21,2.0%,u,-6.5%,50.1µM*,-21.2%,-14.1
O=C(O)c1cccc(NC2=C(Cl)C(=O)c3ccccc3C2=O)c1,u,-7.8%,-87.6%,-12.2%,79.4µM*,-68.9*
CC(C)OCCCn1c(=O)c2ccccc2n2c(-c3ccc(F)cc3)nnc12,u,15.2%,-10.3%,18.0%,-18.3%,x
O=c1nc(/C=C/c2cc([N+](=O)[O-])ccc2Cl)cc(C(F)(F)F)[nH]1,u,6.4%,11.5%,4.3%,22.4µM*,-8.7
CCC(=O)Nc1cc(-c2cccc(C)c2)nn1-c1ccccc1,0.9%,8.4%,-8.4%[60.1 µM],-9.8%,-9.7%,x
CCn1c(=O)c2c(nc3n2CCN3c2ccc(OC)cc2)n(C)c1=O,19.0%,4.9%,-7.0%[60.1 µM],-6.7%,-14.5%,x
O=C(Nc1cccc(S(=O)(=O)NC2=NCCCCC2)c1)c1cc(-c2ccccc2)nc2ccccc12,9.0%,9.1%,-9.7%,-17.0%,-4.0%,-1.0
COc1cc2c(NC3CCN(C)CC3)nc(N3CCCN(C)CC3)nc2cc1OCCCCN,20µM*,x,79.4µM*,10µM*,x,x
Cc1cc(SCc2ccc([N+](=O)[O-])cc2)nc(=O)[nH]1,-1.2%,u,-13.9%,-2.9%,25.1µM*,-58.9*
C=CC[n+]1ccc(/C=C2\C=Cc3cc(C)ccc3N2CC)c2ccccc21,u,u,50.1µM*,u,-14.7%,u
C#CCOCCOCCOCCNc1nc(N2CCN(C(=O)[C@H](Cc3ccc(O)cc3)n3cc([C@@H](N)C(C)CC)nn3)CC2)nc(N2CCN(C(=O)[C@H](Cc3cc4ccccc4[nH]3)n3cc([C@@H](N)CC(C)C)nn3)CC2)n1 (some centres undefined),79.4µM*,28.2µM*,2.7%,-11.0%,-9.5%,u
O=C(COC(=O)COc1ccc(Br)cc1)NC1CCS(=O)(=O)C1 (centres undefined),x,x,x,x,-15.7%,1.7
O=C(Cc1n[nH]c(=O)[nH]c1=O)N/N=C/c1cccc(Cl)c1,89.1µM*,-0.1%,u,-3.2%,-15.3%,2.1
COc1ccc(Nc2nc(-c3cc4cccc(OC)c4oc3=O)cs2)cc1,2.8%,-12.4%,-4.4%,-1.6%,-5.7%,-12.4
CCC(CC)c1nnc(NC(=O)Cc2cccs2)s1,-15.5%,u,-17.9%,16.2%,79.4µM*,u
COCCCNc1oc(-c2cccs2)nc1S(=O)(=O)c1ccc(C)cc1,79.0%,39.8µM*,-2.9%,-1.7%,-19.1%,6.6
N#Cc1c(N)n(-c2ccc(O)cc2)c2nc3ccccc3nc12,18.2%,-18.9%,-3.7%,-3.6%,-0.3%,3.3
COc1ccccc1Cc1c(-c2cccc(Cl)c2)nc2ccc(C)cn12,x,x,x,x,x,8.2
Nc1c(Br)cc2c([nH]c(=O)c3ccccc32)c1Br,u,x,-23.6%,-6.7%,u,-66.4*
O=c1nc(/C=C/c2cccn2-c2ccc([N+](=O)[O-])cc2)cc(C(F)(F)F)[nH]1,39.8µM*,u,89.1µM*,-19.4%,44.7µM*,-69.2*
